# Screening results from PubChem BioAssay.
# Most compounds without a hit are left out; they make up all but 3.6% or so of the library.
# mHTT CaM bind – mutant huntingtin-calmodulin interaction inhibitors – biochemical, AlphaScreen, primary screen; AID 1671202, 2021; AlphaScreen His-mHTT/GST-CaM binding, luminescence; P42858; inhibition, % at 15 µM; 190,000 tested, 3.6% active;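 further: 0% = both proteins with DMSO and 100% = one protein alone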
# Pf apPOL inh – Pf-apPOL inhibitors, biochemical, fluorescence. Plasmodium falciparum apicoplast DNA polymerase (apPOL). Recombinant Pf-apPOL, molecular beacon fluorescence, 1.5 h. inhibition, % at 10 µM. 210,000 tested, 0.25% active
# * = called active by the depositor; · = not tested or not shown. No stated cut-off is given here; in the data, active means inhibition above about 50%; inactive means the rest.
SMILES,mHTT CaM bind,Pf apPOL inh
O=C1c2ccccc2-c2n[nH]c(=O)c3ccc(Cl)c1c23,13,1
Cc1ccc(NC(=O)c2cc(S(=O)(=O)NCc3ccc(F)cc3)ccc2F)cc1C,14,-1
O=C(CSc1nnc(NC(=O)c2cccs2)s1)NCc1ccccc1Cl,-4,-3
c1csc(CNCCNCc2cccs2)c1,-5,·
O=C(NC1CCCC1)c1ccc(SCCN2CCOCC2)nc1,-5,-5
COc1ccc(C=C2Oc3c(ccc(O)c3CN3CC(C)CC(C)C3)C2=O)c(OC)c1OC (stereo unspecified),27,-4
Cc1ccc(NC(=O)c2ccc([N+](=O)[O-])c(C)c2)cc1Cl,-2,-6
CC1CC(=O)N(c2ccc(N3CC4(C)CC3CC(C)(C)C4)c([N+](=O)[O-])c2)C1=O (stereo unspecified),37,-18
CCCCC[C@H]1CN(CCCC)C(=O)[C@@H]1CC(=O)NCc1ccc(OC)cc1,16,-2
CCCCC(=O)Nc1c2c(nn1-c1ccccc1C)CS(=O)(=O)C2,3,72*
Cc1cccc(C(=O)N2CCc3ccc(CNS(C)(=O)=O)cc32)c1,-4,-4
COc1cc(C=Nc2ccc3[nH]c(=O)[nH]c3c2)cc(Br)c1O,3,-2
O=C(Nc1ccccc1C(=O)Nc1ccccc1)c1ccccn1,2,-1
COc1ccc(NC(=O)C[C@H]2C(=O)N(Cc3cccnc3)C[C@@H]2Cc2ccccc2)cc1,18,-5
O=C(NCCCN1CCCC1)c1cc2c(s1)CN(C1CCCC1)C2,4,2
COc1cc(C2CC(=O)Nc3n[nH]c(-c4ccc(Cl)cc4)c32)cc(OC)c1OC (stereo unspecified),100*,1
Cc1cccc(N2CCN(C(=O)c3ccc4c(c3)N(C)C(=O)C3CCCCN43)CC2)c1C (stereo unspecified),55*,2
NNc1nc(N)c2c(n1)-c1ccccc1CC21CCCCC1,100*,-4
CC(=O)Nc1cc(C(=O)NC2CCCC(C)C2C)ccc1S(=O)(=O)c1ccc(Cl)cc1 (stereo unspecified),5,71*
CCOc1ccc(/C=C2\N=C(c3ccc([N+](=O)[O-])cc3)OC2=O)cc1,2,1
NS(=O)(=O)c1ccc2c(c1)C1C=CCC1C(c1ccc(Cl)cc1Cl)N2 (stereo unspecified),79*,-2
Cc1ccc(NC(NC(=O)c2cccs2)C(=O)c2ccccc2)cc1 (stereo unspecified),38,-3
CC1(C)C2CCC1(C)C(OCC(O)CN1CCN(c3ccccc3F)CC1)C2 (stereo unspecified),47,-3
O=C(Nc1ccc2c(c1)OCO2)C1CCCCN1S(=O)(=O)c1ccc(Cl)s1 (stereo unspecified),21,0
Cc1ccc([N+](=O)[O-])c2c1NC(c1ccc(Br)cc1)C1CC=CC21 (stereo unspecified),97*,4
SMILES,mHTT CaM bind,Pf apPOL inh
CC(C)NC1CCCc2c1[nH]c1ccc([N+](=O)[O-])cc21 (stereo unspecified),12,-3
C#CCN1C(=O)S/C(=C/c2ccc(N3CCCC3)cc2)C1=O,11,-4
COCCN1COc2ccc3c(c2C1)OC(=Cc1ccc(OC)c(OC)c1)C3=O,15,-15
COc1ccccc1[C@H]1C(c2ccc(F)cc2)=NN(c2ccccc2)[C@@H]1CO,67*,-8
O=C1S/C(=C\c2ccc3c(c2)OCO3)C(=O)N1Cc1ccc(Cl)cc1,1,-4
CC1(C)CC(=O)C2=C(C1)OC(N)=C(C#N)C2c1cn(-c2ccccc2)nc1-c1ccccc1 (stereo unspecified),76*,1
Cc1ccc(/C=C2\C(=O)Nc3ccc(Br)cc32)o1,75*,0
O=C(CSc1ccc(-c2ccco2)nn1)Nc1cc(C(F)(F)F)ccc1Cl,-11,7
CC1=CC(=O)C=C(C)C1=NOC(=O)c1ccccc1Br,90*,-20
O=C(/C=C/c1ccco1)Nc1ccc(NC(=O)c2ccco2)cc1,30,-6
CCCCC(=O)NC(c1ccc([N+](=O)[O-])cc1)c1ccc2cccnc2c1O (stereo unspecified),100*,3
COc1ccccc1Nc1nc(-c2cc(C)ccc2C)cs1,24,2
CCOC(=O)c1csc(NC(=O)c2cccc(C(F)(F)F)c2)n1,-14,-3
C=CCc1ccc(OCC(O)CN2CCN(c3ccc(OC)cc3)CC2)c(OC)c1 (stereo unspecified),51*,-3
CC(C)Oc1ccc(C(=O)Nc2cccc(Br)c2)cc1,-20,-6
Cc1ccc2cccc(OCc3ccccc3)c2n1,-6,10
Cc1ccc(CNC(=O)C2CCN(c3ccc(N4CCCCC4)nn3)CC2)cc1,-9,-6
COc1cc(C(CCN2CCCC(C)C2)c2c(OC)cc(OC)c3c2OC(=O)CC3c2ccc(N(C)C)cc2)cc(OC)c1OC (stereo unspecified),93*,7
Cc1cc(=O)n2[nH]cc(C(=O)NCc3ccccc3)c2n1,5,-11
Cc1ccc(NC(=O)c2cc3cc(Br)ccc3oc2=O)c(Br)c1,-2,85*
Cc1cccc(C2=N/C(=C\C=C\c3ccccc3)C(=O)O2)c1,2,7
Cc1cccc(C(=O)N2CCc3c(c(C(=O)NCc4ccc(F)cc4)nn3C)C2)c1,73*,-10
COc1ccc2c(c1)N1CCN(Cc3ccc(F)cc3)CC1C(C(=O)NC1CC1)C2 (stereo unspecified),93*,-4
Fc1ccc(C2CC(c3ccc(I)cc3)Nc3ncnn32)cc1 (stereo unspecified),31,-4
CCCC(=O)N1CCCC(c2ccnc(Nc3ccc(C)cc3)n2)C1 (stereo unspecified),3,-2
SMILES,mHTT CaM bind,Pf apPOL inh
Cc1ccc(C(=O)Nc2ccc(Br)cc2F)c(Cl)c1,-19,-9
CC1(C)COc2ccc(NC(=O)Cc3cccs3)cc2NC1=O,8,-11
N#Cc1c(C#N)c(N)n(N)c1N,100*,·
COc1ccccc1CN1CCc2nc(Nc3ccc4c(c3)OCO4)ncc2C1,51*,0
O=C(Cn1cc(S(=O)(=O)c2ccccc2)c2ccccc21)N1CCc2ccccc21,-3,-7
CCOc1ccccc1C=C1Oc2cc(OC(C)=O)ccc2C1=O,-2,-7
COc1ccccc1OCCCCN1CCN(Cc2ccccc2)CC1,-2,-5
CCCn1cnnc1C1CCCCN1C(=O)Cc1cccnc1 (stereo unspecified),-7,3
COc1cc(NC(=O)c2ccc(F)cc2)nc(OC)n1,-6,-4
OCCCn1c(-c2ccc(F)cc2)csc1=Nc1ccc(Cl)cc1,87*,-4
CSc1ccc(/C=C2\C(=O)Nc3ccc(Br)cc32)cc1,39,3
CCN1CCN(C2CCN(C(=O)c3cc(C)cc(C)c3)CC2)C1=O,95*,-2
CC(=O)N1CCc2cc(S(=O)(=O)Nc3cccc(Cl)c3)ccc21,-1,1
O=C1OCCN1C(=O)[C@H]1[C@H](c2ccc(Cl)cc2)C(c2ccccc2)=NN1c1ccc(Br)cc1,65*,-3
Cc1ccc([N+](=O)[O-])cc1NC(=O)c1c(F)c(F)c(F)c(F)c1F,-3,-1
COc1ccc(-c2ncc(NC(=O)C(C)C)cn2)cc1,-3,0
O=C(Nc1ccc2nc(-c3ccco3)c(-c3ccco3)nc2c1)N1CCN(c2ccccn2)CC1,66*,-13
Cc1ccc2ccc(C(Nc3ccccn3)c3ccc(N(C)C)cc3)c(O)c2n1 (stereo unspecified),100*,4
